Bioassay records from PubChem BioAssay.
Most compounds without a hit are left out; they make up all but 18% or so of the library.
TDP1 cell noCPT: qHTS for Inhibitors of human tyrosyl-DNA phosphodiesterase 1 (TDP1): qHTS in cells in absence of CPT; DT40 Tdp1-/- hTDP1 cells, no CPT, ATP luminescence, 48 h; Potency, µM (doses to about 46.2 µM), for the others: at the top dose activity change, negative = growth inhibition, usual class: inhibitors; 420,000 compounds, 15% hits; AID 686978, 2013; also: potency is read from the fitted curve at half-maximal effect; % is scaled to controls: 0 for no effect and ±100 for the full control effect; nearly all actives have a fitted effect of over 55% in size
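No-CPT arm: Tdp1-/-;hTDP1 DT40 cells (400/well) plus compounds, incubated ≥48 hr at 37 °C. Readout CellTiter-Glo luminescence.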
DT40 TDP1 CPT: growth inhibition of DT40 Tdp1-/-;hTDP1 cells with camptothecin (screen for TDP1 inhibitors). chicken DT40 Tdp1-/-;hTDP1 cells + 20 nM CPT, ATP luminescence, 48 h. Potency, µM (titrated, usually from 46.2 µM), inactives show top-dose activity change, negative = growth inhibition, actives largely listed as inhibitors. 420,000 compounds, 12% hits; also: potency is read from the fitted curve at half-maximal effect; % is scaled to controls: 0 for no effect and ±100 for the full control effect; nearly all actives have a fitted effect of over 55% in size
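Chicken DT40 Tdp1-/- cells complemented with human TDP1, 400 cells/well, exposed to compounds plus 20 nM camptothecin for at least 48 h at 37 C; viability read as ATP content by CellTiter-Glo luminescence.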
IL-1B inflam inh: inflammasome signaling inhibition, IL-1 beta readout; THP-1 LPS/ATP IL-1B secretion, AlphaLISA, 16 h; active compounds read low; activity change, % at 57.5 µM; 360,000 compounds, 4.7% hits; in the data active = activity change below about -50%; inconclusive = mostly about -30% to -49%; also: % is scaled to controls: 0 for no effect and ±100 for the full control effect
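THP-1 cells pretreated 1 hr with compounds (up to 57.5 uM final), then stimulated with LPS (250 ng/mL final) plus ATP (1.25 mM final); secreted IL-1B measured by AlphaLISA after 16 hr, decreased signal indicating inhibition.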
TGFb SMAD3 inh: blocks TGF-b signaling; Potency, µM (doses to about 46.1 µM), for the others: top-dose activity, negative = inhibition, most hits filed as inhibitors; HepG2 CAGA-GFP TGF-b/SMAD3 reporter, GFP fluorescence, 18 h; TGF-beta stimulated, 500 pg/mL final; AID 588855; 410,000 compounds, 1.2% hits; also: potency is read from the fitted curve at half-maximal effect; % is scaled to controls: 0 for no effect and ±100 for the full control effect; nearly all actives have a fitted effect of over 65% in size
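GFP signal (ex488/em500-530) from TGF-beta-stimulated HEPG2 CAGA-GFP cells, 500 pg/mL final, 18 h at 37 degrees C in DMEM plus 1% FBS, normalized to unstimulated and DMSO-stimulated controls.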
HepG2 tox: HepG2 cytotoxicity, counter-screen for TGF-b inhibitors. HepG2 CAGA-GFP viability, ATP luminescence, 18 h. Potency, µM (series often up to 46.1 µM), inactives show top-dose activity change, negative = cytotoxicity, usual class: cytotoxic. 410,000 compounds, 0.76% hits; also: potency is read from the fitted curve at half-maximal effect
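CellTiter-Glo luminescence gave cytotoxicity after 18 hours at 37 degrees C. The cells were HepG2 CAGA-GFP in 1% FBS DMEM, stimulated with 500 pg/mL TGF-beta after compound addition. %Activity was normalised to no-cell wells (complete cell-killing) and DMSO (no toxicity), and curves were fitted and classified.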
TDP1 inh: blocks human tyrosyl-DNA phosphodiesterase 1. recombinant TDP1, AlphaScreen DNA substrate cleavage. Potency, µM (top dose mostly 130 µM), for the others: top-dose activity change, negative = inhibition, usual class: inhibitors. 350,000 compounds, 0.28% hits. AID 485290; also: potency is read from the fitted curve at half-maximal effect; % is scaled to controls: 0 for no effect and ±100 for the full control effect; nearly all actives have a fitted effect of over 40% in size
Target sequence (Q9NUW8 whole entry, looked up): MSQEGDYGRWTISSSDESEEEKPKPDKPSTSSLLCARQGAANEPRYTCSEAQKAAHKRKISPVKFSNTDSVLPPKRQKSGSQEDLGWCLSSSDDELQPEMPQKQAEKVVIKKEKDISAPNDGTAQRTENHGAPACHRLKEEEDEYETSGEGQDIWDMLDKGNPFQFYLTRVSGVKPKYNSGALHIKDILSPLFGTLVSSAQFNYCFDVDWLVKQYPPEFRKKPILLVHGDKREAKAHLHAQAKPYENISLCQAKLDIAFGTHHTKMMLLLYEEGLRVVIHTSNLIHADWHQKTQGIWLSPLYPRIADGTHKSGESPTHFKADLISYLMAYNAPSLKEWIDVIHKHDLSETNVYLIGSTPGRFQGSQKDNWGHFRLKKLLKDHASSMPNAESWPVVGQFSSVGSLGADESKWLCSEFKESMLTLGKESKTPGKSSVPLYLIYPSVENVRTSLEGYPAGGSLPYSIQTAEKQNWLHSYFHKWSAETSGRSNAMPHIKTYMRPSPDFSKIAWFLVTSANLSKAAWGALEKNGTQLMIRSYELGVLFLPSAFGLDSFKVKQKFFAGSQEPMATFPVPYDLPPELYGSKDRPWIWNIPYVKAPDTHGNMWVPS
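Recombinant E. coli-expressed Tdp1 (1 nM) preincubated with compound 15 min at RT, then 5'-biotin/3'-phosphotyrosine-FITC DNA substrate (15 nM) added for 5 min. AlphaScreen beads (10 ug/ml) added, 10 min RT; tyrosine-FITC cleavage read as signal loss.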
The depositor's hits bear a star; ? = inconclusive; . = no result given; [ ] = remark or other dose. Unless noted, calls follow the shape of the dose curve; as a rule, active = well fitted curve in the direction sought with a large enough effect; inconclusive = small, poorly fitted or top-dose-only effect, or another doubt; inactive = no such curve, though single readings can be large; an effect the other way counts as inactive or inconclusive.

SMILES	TDP1 cell noCPT	DT40 TDP1 CPT	IL-1B inflam inh	TGFb SMAD3 inh	HepG2 tox	TDP1 inh
CCOC(=O)C1=C(c2ccccc2)NC(SCC(=O)NC2CCCCC2)=C(C#N)C1c1ccco1 (configuration not stated)	2%	6%	-55*	?	-7%	2%
Cc1ccc(S(=O)(=O)C2(C(=O)NC3CCCCC3)CC2)cc1	26%	-20%	0	14%	1%	5%
CCOc1cc(-c2noc(-c3ccncc3)n2)cc(Br)c1OC	16µM*	?	19	3%	5%	7%
Cc1ccccc1CN1CCN(C/C=C/c2ccccc2)CC1	?	?	-14	-25%	-37%	-8%
NC1=NC[C@H](Cc2ccc(O)cc2)N1CC1CCCCC1	15µM*	?	-4	4%	-2%	4%
OC[C@H]1O[C@@H](O[C@@H]2OC=C[C@H]3[C@H](O)[C@@H]4O[C@]4(CO)[C@@H]23)[C@H](O)[C@@H](O)[C@@H]1O	.	.	.	.	.	4%
c1ccc(-c2csc(Nc3nc(N4CCOCC4)nc(N4CCOCC4)n3)n2)cc1	10µM*	?	?	-25%	-7%	3%
CC(C)(C)NC(=S)Nc1ccc(Br)cc1	?	?	1	-20%	-1%	7%
Nc1c(S(=O)(=O)c2cccs2)c2nc3ccccc3nc2n1/N=C/c1cccc(O)c1	?	13µM*	-80*	?	-35%	4%
CCOc1ccc(CNC(=O)CCCn2nc(C)c3c(C)n(-c4ccc(C)cc4)nc3c2=O)cc1	?	?	?	?	-7%	-7%
Cc1ccc(CNc2nc3c(c(=O)n(C)c(=O)n3C)n2Cc2ccc(Cl)cc2)cc1	?	1%	.	0%	9%	.
C[C@H](O)CNC(=O)c1[nH]cnc1C(=O)Nc1ccc(CNC(=O)OC(C)(C)C)cc1	?	?	-10	-16%	2%	.
CCCNC(=O)c1c(NC(=O)C2COc3ccccc3O2)sc2c1CCCC2 (configuration not stated)	?	12µM*	18	-7%	-7%	1%
Cc1ccc(/C=N/NC(=O)c2cccs2)s1	-8%	-20%	-4	-13%	21%	3%
CCC(CC)C(=O)NCc1nc2cccnc2n1Cc1ccc(F)cc1	-23%	-12%	.	-26%	-22%	4%
COc1ccc(CN(C)C(=O)C2CSC3(C)CCC(=O)N23)c(OC)c1 (configuration not stated)	15µM*	12µM*	0	?	-21%	.
CC(C)CCN(C(=O)Cc1ccc(Cl)c(Cl)c1)c1c(N)n(Cc2ccccc2)c(=O)[nH]c1=O	26µM*	?	?	-8%	12%	3%
O=c1c(C=NCCCO)c(-c2ccccc2)[nH]n1-c1nc2ccccc2s1	?	13µM*	-6	?	-62%	4%
CC(=O)Nc1ccc(S(=O)(=O)NCc2cccnc2)cc1	?	3.3µM*	24	4%	-2%	5%
O=C(Nc1ccccc1C(=O)NC(Cc1ccccc1)C(=O)NC1CCCCCC1)c1ccccc1 (configuration not stated)	23µM*	?	-15	7%	4%	-1%
COc1cccc(C2c3c(ncn(-c4ccc5c(c4)OCO5)c3=N)Oc3ccc4ccccc4c32)c1 (configuration not stated)	.	.	.	.	.	5%
C=CCN1C(=O)/C(=C/c2cccs2)S/C1=N\S(=O)(=O)c1ccc(F)cc1	-25%	-29%	2	-5%	-6%	-1%
CCCCCCCCCC[n+]1cccc(C(=O)N(CC)CC)c1	2.9µM*	8.2µM*	-23	0%	3%	4%
CCS(=O)(=O)c1ccc(C(=O)NC2CC2)c(Cl)c1Cl	-7%	-7%	0	1%	-22%	4%
COc1ccc(NC(=O)COC(=O)Cc2ccccc2[N+](=O)[O-])cc1OC	26µM*	?	-4	-26%	-9%	9%
SMILES	TDP1 cell noCPT	DT40 TDP1 CPT	IL-1B inflam inh	TGFb SMAD3 inh	HepG2 tox	TDP1 inh
CCCCCCCCNS(=O)(=O)CCNCc1ccccc1	?	?	?	?	-25%	.
COc1ccc(NC(=O)CSc2nc3ccccc3nc2N2CCCC2)cc1	?	?	-19	-10%	-23%	.
COc1ccc(N(CC(=O)NC2CCCCC2)C(=O)CCC(=O)Nc2nc(C)cs2)cc1OC	-14%	-19%	8	2%	-18%	10%
COc1ccc(NC(=O)c2cc3ccccc3oc2=O)c(OC)c1	0%	-16%	13	-1%	-16%	.
CC1CCN(c2nnc(-c3cccs3)c3ccccc23)CC1	?	26µM*	?	?	-4%	4%
CCn1cc(CN2CCC(C(=O)Nc3ccc(Oc4ccccc4F)cc3)CC2)cn1	21µM*	?	24	-11%	-33%	.
Cc1ccccc1-c1cc(N2CCNCC2)ncn1	-5%	-9%	.	.	.	.
COc1ccc(C2=NS(=O)(=O)N(C)C(C(=O)NCc3ccc4c(c3)OCO4)=C2)cc1OC	?	?	0	-2%	-4%	.
NCCC[C@@H](CC(=O)N[C@@H]1CCNC[C@H]1C(=O)N[C@H](CC(=O)N[C@@H](CCC(=O)O)CC(=O)O)Cc1ccccc1)NC(=O)C[C@H](CO)NC(=O)[C@@H]1CCCC[C@H]1N	.	.	.	.	.	3%
COc1cc(OC)c(N(C)C(=O)c2cc3c(s2)-c2ccccc2OC3)cc1Cl	23µM*	13µM*	.	?	-21%	0%
Cc1cc(C)c(N(C(=O)Cn2nnc3ccccc32)C(C(=O)NC(C)(C)C)c2ccsc2)c(C)c1 (configuration not stated)	?	16µM*	12	?	-14%	3%
Cc1cccc2c1-c1sc(C(=O)Nc3cccc([N+](=O)[O-])c3C)cc1CO2	23µM*	?	-52*	?	-26%	-8%
CCCC(NC(=O)CCc1c(C)c2cc3c4c(oc3c(C)c2oc1=O)CCCC4)C(=O)O (configuration not stated)	-10%	12µM*	21	-6%	-11%	.
CN(Cc1ccccc1)S(=O)(=O)c1ccc(Cl)c(C(=O)NCCc2ccccn2)c1	?	16µM*	2	-18%	0%	5%
COc1ccc(CN2CC[C@H]3C=CC[C@@H](C(=O)NCCc4ccccc4)[C@H]3C2=O)cc1OC	?	14µM*	0	3%	1%	.
